CYP2C9 inhib: blocks human cytochrome P450 2C9; CYP2C9 Supersomes, luciferin-H conversion, luminescence; inhibition, % at 5 µM; 96,000 compounds, 20% hits;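 active = blocking of liver enzyme CYP2C9 beyond about 50% at 5 µM, limit read from the data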
Target sequence (P11712 whole entry, looked up): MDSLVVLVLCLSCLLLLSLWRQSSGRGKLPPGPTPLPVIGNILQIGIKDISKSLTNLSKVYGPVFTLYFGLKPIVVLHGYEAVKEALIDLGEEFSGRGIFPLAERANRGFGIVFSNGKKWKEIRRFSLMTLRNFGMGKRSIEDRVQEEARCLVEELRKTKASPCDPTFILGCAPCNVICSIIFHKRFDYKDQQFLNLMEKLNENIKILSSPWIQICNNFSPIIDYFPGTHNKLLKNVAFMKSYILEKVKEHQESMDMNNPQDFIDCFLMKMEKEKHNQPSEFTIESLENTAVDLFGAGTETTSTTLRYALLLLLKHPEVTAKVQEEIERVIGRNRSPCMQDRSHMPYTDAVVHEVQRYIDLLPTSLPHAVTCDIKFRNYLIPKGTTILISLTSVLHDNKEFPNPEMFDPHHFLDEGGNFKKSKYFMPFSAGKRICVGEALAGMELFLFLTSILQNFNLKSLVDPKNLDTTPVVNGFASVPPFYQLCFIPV
CYP2C19 inhib: blocks human cytochrome P450 2C19. 96,000 compounds, 21% hits. AID 778. P33261. CYP2C19 Supersomes, luciferin-H EGE luminescence, 30 min. inhibition, % at 5 µM;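 active = CYP2C19 inhibition above a set limit at 5 µM in the primary screen, cut at about 50% in these data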;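 also: plate controls were negative control wells for no effect and 2.5 mM tranylcypromine positive control for full effect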
CD11b adhes inh: blocks human CD11b/CD18 adhesion to fibrinogen | P05107+P11215 | K562 CD11b/CD18 adhesion to fibrinogen, ATPlite luminescence; Mn2+ added to activate the integrin | inhibition, % at 10 µM | 93,000 compounds, 0.54% hits;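 active = primary inhibition of 50% or more at 10 µM, then 40% or more on retest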
CD11b adhes enh: enhancers of human CD11b/CD18 binding to fibrinogen; P05107+P11215; K562 CD11b/CD18 adhesion to fibrinogen, ATPlite luminescence; activation, % at 10 µM; 93,000 compounds, 0.07% hits; AID 1499;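 active = 10 µM primary screen giving 50% or more activity, confirmed by 40% or more on retest at that dose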
CYP2C19 activ: cytochrome P450 2C19 (human) activation; P33261; recombinant CYP2C19, luciferin-H EGE luminescence; stronger effect = higher value; 0 = fully inhibited enzyme, 1 = untreated enzyme; activation factor at 5 µM; 96,000 tested, under 10 active;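 active = activation factor of at least 2 at 5 µM in the primary screen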;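 also: 0 = wells with 2.5 mM tranylcypromine and 1 = vehicle-only wells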
CYP2C9 activ: increases human cytochrome P450 2C9 activity; activation factor at 5 µM; recombinant CYP2C9, luciferin-H conversion, luminescence; stronger effect = higher value; factor 1 = untreated enzyme, 0 = blocked; AID 1024; 96,000 compounds, 1.4% hits;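 active = activation factor of 2 or more for CYP2C9 at a 5 µM dose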;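 also: 0 = sulfaphenazole-blocked wells and 1 = vehicle-only wells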
* = called active by the depositor; . = not tested or not shown. Shown are actives, neighbours in structure and some others; about 28% of the full set was active somewhere.

SMILES	CYP2C9 inhib	CYP2C19 inhib	CD11b adhes inh	CD11b adhes enh	CYP2C19 activ	CYP2C9 activ
Cc1ccc(/C=N/Nc2nc3ccccc3[nH]2)s1	.	.	1	2	.	.
O=C(c1ccc2snnc2c1)N1CCOCC1	-6	30	-7	-7	0.7	1.1
CC(=O)C1=C(C)N(Cc2ccco2)C(=O)C1(NC(=O)C1CCCCC1)C(F)(F)F (stereo not drawn)	27	-8	-30	-4	1.1	0.7
COc1ccc(-c2cnn(-c3ccccc3)c2N)cc1OC	-120	30	20	-1	0.7	2.2*
CCc1ccc2[nH]c(=O)c(CN(Cc3ccc4c(c3)OCO4)Cc3nnnn3C3CCCC3)cc2c1	60*	30	-15	8	0.7	0.4
CN(C)c1cccc(NC(=O)Cc2ccc(F)cc2)c1	62*	98*	-3	-6	0	0.4
CCOC(=O)CSC1=C(C#N)C(c2ccc(F)cc2)C(C(C)=O)=C(C)N1 (stereo not drawn)	51*	42	28	3	0.6	0.5
COc1cc(CC(=O)OCC(=O)Nc2ncc(Cl)cc2Cl)cc(OC)c1OC	45	67*	-16	-1	0.3	0.5
CN1CCN(CC(=O)N(C)c2nc(-c3ccccc3)cs2)CC1	13	9	1	-1	0.9	0.9
Cc1ccc(C)c(NC(=O)c2ccccc2O)c1	51*	33	75	-4	0.7	0.5
Cc1ccc(C(=O)NC(C)CCc2ccccc2)cc1[N+](=O)[O-] (stereo not drawn)	28	37	.	.	0.6	0.7
CCOc1cc(CNCc2cccs2)cc(Br)c1OCC	17	73*	.	.	0.3	0.8
CC(=O)Cc1nsc(NC(=O)c2cccs2)n1	-4	-9	21	-2	1.1	1
O=C(Nc1ccon1)c1ccc(S(=O)(=O)N2CCCCCC2)cc1	39	-16	-13	2	1.2	0.6
c1ccc(C(c2ccccc2)N2CCN(c3ccc4ccccc4n3)CC2)cc1	23	-10	-10	6	1.1	0.8
O=C(NNC(=O)c1ccccc1Br)c1ccc(Cl)c(Cl)c1	-123	24	.	.	0.8	2.2*
Cc1c(NS(=O)(=O)c2ccccc2)c(=O)n(-c2ccccc2)n1C	22	53*	1	0	0.5	0.8
O=C1OC(c2ccc3c(c2)OCO3)N(C(=O)c2ccc(Cl)c(Cl)c2)c2ccccc21 (stereo not drawn)	86*	84*	1	-5	0.2	0.1
CC/C(=N\NC(=O)c1csc(C)c1C)c1cccs1	14	75*	.	.	0.3	0.9
O=C(NCC1CCCO1)C1CCN(C(=O)c2ccc(Br)cc2)CC1 (stereo not drawn)	-5	14	-9	7	0.9	1.1
Cc1ccc(C)c(N2CCN(C(=O)CCCOc3cc(=O)n(C)c4ccccc34)CC2)c1	90*	94*	3	0	0.1	0.1
COc1c(C)cccc1C(=O)Nc1ccc(CN2CCCCC2)cc1	8	21	6	-2	0.8	0.9
CCc1nc(Nc2ccc3c(c2)OCO3)c2oc3ccccc3c2n1	75*	51*	.	.	0.5	0.3
Oc1ccccc1NCC(O)Cn1ccc2ccccc21 (stereo not drawn)	28	37	10	7	0.6	0.7
Cc1nn(Cc2ccccc2Cl)c(C)c1NC(=O)CCCn1nc([N+](=O)[O-])c(Cl)c1C	.	.	-9	4	.	.
SMILES	CYP2C9 inhib	CYP2C19 inhib	CD11b adhes inh	CD11b adhes enh	CYP2C19 activ	CYP2C9 activ
O=C(CC1CCCCC1)N1CCCC(c2nc(-c3ccc(S(=O)(=O)N4CCCC4)cc3)no2)C1 (stereo not drawn)	60*	30	13	-6	0.7	0.4
CC1(O)c2ccccc2C(=O)N1CCc1ccccc1F (stereo not drawn)	25	96*	.	.	0	0.8
COc1ccc(C/C(O)=C(\C#N)c2nc3ccccc3[nH]2)cc1OC	50*	-3	-3	-2	1	0.5
Cc1ccc(CNC(=O)Nc2ccccc2)cc1	32	92*	-10	2	0.1	0.7
O=C(Nc1cccnc1)c1cccc(NC(=O)c2ccco2)c1	-42	3	-5	4	1	1.4
S=c1sc2c(N3CCN(Cc4ccccc4)CC3)ncnc2n1-c1ccccc1	60*	38	-32	0	0.6	0.4
CCOCc1nnc(NC(=O)c2c(OC)cccc2OC)s1	0	8	-20	-2	0.9	1
O=C(CCCSc1nc(-c2ccco2)cc(C(F)(F)F)n1)Nc1ccc2c(c1)OCO2	79*	48	-4	-4	0.5	0.2
O=C(OCc1ccccn1)c1ccc(COc2ccccc2Cl)o1	26	61*	-4	4	0.4	0.7
Cn1nnnc1SCCNC/C=C/c1ccccc1	8	80*	1	-6	0.2	0.9
CSc1nc(C)cc(OCNC(=O)c2cccs2)n1	9	27	-7	-7	0.7	0.9
CCCc1cc(=O)[nH]c(SCC(=O)C(C)(C)C)n1	24	28	-26	-4	0.7	0.8
CCOC(=O)c1cnc2c(C#N)c(C)nn2c1C	-4	20	2	2	0.8	1
COc1ncnc2c1N[C@@](C)(O)c1c(F)c(F)c(F)c(F)c1S2	29	86*	-2	3	0.1	0.7
CC(C)(C)OC(=O)CN1C(=O)C(Sc2n[nH]c(-c3ccccc3)n2)CCc2ccccc21 (stereo not drawn)	55*	69*	.	.	0.3	0.4
Cc1ccc(NC(=O)CN2C(=O)S/C(=C/c3ccc(-c4cc(C(=O)O)ccc4C)o3)C2=O)cc1C	42	4	39	61*	1	0.6
Cc1nc(C(=O)N(C)C)nn1-c1cc(Cl)cc(Cl)c1	-1	-1	-12	-5	1	1
COc1cc2c(cc1NC(=O)COC(=O)c1ccc(C(C)(C)C)cc1)oc1ccccc12	.	.	-6	75	.	.
C=CCOc1c(CNc2nccs2)cccc1OCC	72*	98*	4	2	0	0.3
O=C(Cc1ccccc1)NCC(=O)N1CCCCCC1	11	24	-50	0	0.8	0.9
C/C=C/c1ccc(OCCCN2C(=O)NC(C)(C)C2=O)c(OC)c1	20	29	-6	-3	0.7	0.8
O=C1CCCc2ccccc2N1Cc1ccc(Cl)cc1	68*	91*	.	.	0.1	0.3
CCC(C)NS(=O)(=O)c1ccc(OCC(=O)Nc2ccc3c(c2)OCO3)cc1 (stereo not drawn)	31	17	27	-4	0.8	0.7
Cc1ccc(NC(=O)Cn2cc3c(n2)CCC(C)C3)cc1 (stereo not drawn)	20	16	0	3	0.8	0.8
COC(=O)Cn1cnc2c(C#N)c3n(c2c1=O)CCCC3	-2	6	4	-3	0.9	1

Source: PubChem BioAssay (Sanford-Burnham Center for Chemical Genomics)
